Bioassay records (PubChem BioAssay)
Rows were chosen to be rich in hits. Some 4.7% of all compounds tested hit in one or more screens of this group.
Mtb FBA inh: Mtb fructose-bisphosphate aldolase inhibition; inhibition, % at 1 µM; AID 588726; purified M. tuberculosis FBA, fluorescence read-out; 360,000 compounds, 2.3% hits; P9WQA3; in the data active = inhibition above about 27%
CCHFV vOTU inh: CCHFV vOTU protease inhibition; 370,000 compounds, 0.55% hits; Pep-AMC fluorescence; inhibition, % at 11.5 µM
VHR inh abs: inhibitors of human VHR1 phosphatase (DUSP3) | recombinant VHR phosphatase, pNPP absorbance | inhibition, % at 13.3 µM | 290,000 compounds, 0.52% hits | AID 1654; in the data active = inhibition above about 50%
GDH-TPI inh: GDH-TPI coupled enzyme inhibition counter-screen | inhibition, % at 4.8 µM | GDH-TPI coupled enzyme counterscreen, NADH absorbance | 360,000 compounds, 1.2% hits
SARS 3CLpro inh: SARS-CoV 3CLpro protease inhibition | recombinant SARS-CoV 3CLpro, quenched FRET peptide cleavage | inhibition, % at 6 µM | 290,000 compounds, 0.14% hits | AID 1706; in the data active = inhibition above about 12%
RecA splice inh: inhibitors of M. tuberculosis RecA intein splicing | cell-free RecA intein splicing, fluorescence | AID 2221 | inhibition, % (test concentration not listed) | 290,000 compounds, 0.75% hits | P9WHJ3; in the data active = inhibition above about 30%
Target sequence (P9WHJ3 whole entry, looked up, canonical isoform): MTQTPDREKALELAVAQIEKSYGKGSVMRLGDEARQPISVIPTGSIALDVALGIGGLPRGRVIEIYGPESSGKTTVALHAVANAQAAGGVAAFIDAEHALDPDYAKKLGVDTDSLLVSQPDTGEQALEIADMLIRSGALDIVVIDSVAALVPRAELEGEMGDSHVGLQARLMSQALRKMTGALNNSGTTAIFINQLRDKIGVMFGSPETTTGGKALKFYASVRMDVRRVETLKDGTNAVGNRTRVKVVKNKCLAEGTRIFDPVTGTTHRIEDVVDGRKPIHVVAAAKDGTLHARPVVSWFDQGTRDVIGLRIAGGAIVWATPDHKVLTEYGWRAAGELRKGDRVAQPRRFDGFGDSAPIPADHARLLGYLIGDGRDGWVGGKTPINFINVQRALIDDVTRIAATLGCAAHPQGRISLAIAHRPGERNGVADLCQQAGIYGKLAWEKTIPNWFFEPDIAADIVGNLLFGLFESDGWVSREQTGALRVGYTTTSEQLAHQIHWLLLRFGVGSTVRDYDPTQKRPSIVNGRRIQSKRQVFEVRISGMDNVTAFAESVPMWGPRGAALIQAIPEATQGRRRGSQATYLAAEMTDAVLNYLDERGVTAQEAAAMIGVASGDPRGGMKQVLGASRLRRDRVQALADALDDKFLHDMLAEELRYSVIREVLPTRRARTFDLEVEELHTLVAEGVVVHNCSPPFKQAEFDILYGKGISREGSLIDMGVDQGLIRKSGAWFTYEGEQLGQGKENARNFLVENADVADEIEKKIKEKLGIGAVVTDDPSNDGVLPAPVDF
Hits are given with their value; – = inactive; · = not tested or not shown; + = active, no number. Cut-off read from the data, not from the text of the source, unless noted: active = inhibition above about 30%; inactive = the rest.

SMILES	Mtb FBA inh	CCHFV vOTU inh	VHR inh abs	GDH-TPI inh	SARS 3CLpro inh	RecA splice inh
N#Cc1nc(-c2ccc(F)cc2)oc1N1CCCC1	113	–	–	–	–	–
COc1ccc(C(=O)N/C(=C/c2cccs2)c2nc3ccccc3[nH]2)cc1OC	–	–	–	47	–	–
S=C1Nc2ccccc2CS1	–	–	·	–	·	·
Nc1ccc(O)c2c1C(=O)c1ccccc1C2=O	–	–	–	–	–	42
O=C(CSc1nnc(Cc2ccccc2)o1)Nc1ccc(N2CCOCC2)cc1	–	–	·	–	·	·
CCOC(=O)C1(CC2CCCCO2)CCN(Cc2nc(C(C)C)cs2)CC1 (stereo unspecified)	–	–	–	–	–	·
Cc1[nH]n(C(C)(C)C)c(=O)c1Sc1ccccc1	–	–	–	–	–	50
O=C(N[C@@H](Cc1cccnc1)C(=O)N1CCC[C@H]1C(=O)NC1CCCC1)C1CC1	·	–	·	·	·	·
COCCCNC(=O)c1c(N)n(/N=C/c2cccnc2)c2nc3ccccc3nc12	–	–	–	–	–	–
CC(=O)C1C2c3ccccc3OC1(C)N=c1s/c(=C/c3cn(C)nc3C)c(=O)n12 (stereo unspecified)	–	–	–	36	–	–
CC(C)(C)c1ccc(S(=O)(=O)NC(=O)C2(C)CCN2C(=O)c2cccc3ccccc23)cc1 (stereo unspecified)	–	–	·	–	·	·
CC1(C)CC(N2CCN(Cc3ccccc3)CC2)=CC(=[N+]2CCCCC2)C1	–	–	–	64	–	–
C=CCN1[C@@H](C)[C@H](c2ccccc2)Oc2cccc(N3CCCC3)c2S1(=O)=O	·	–	·	·	·	·
N#Cc1ccc(C(=O)N/N=C/c2cn(CC(=O)O)c3ccccc23)c(F)c1	–	–	–	36	–	–
COc1ccc2cc(/C=N/NC(=O)CN(c3ccccc3OC)S(=O)(=O)c3ccccc3)c(Cl)nc2c1	·	–	·	·	·	·
O=C(N/N=C/c1ccc2c(c1)OCO2)c1ccc(NS(=O)(=O)c2cccs2)cc1	–	–	–	32.9	–	–
CC(OC(=O)/C=C/c1ccco1)C(=O)NC1CCCCC1C (stereo unspecified)	–	–	·	–	·	·
CC(=C1N=C(c2ccccc2)OC1=O)c1cccs1	·	–	·	·	·	·
COc1ccccc1C=NN=Cc1ccccc1OC	–	–	·	31	·	·
CCOc1ncccc1C(=O)NNC(=O)CSc1ccc(Cl)cc1	–	–	·	–	·	·
CC1CC(C)CN(C(C(=O)NC2CCCCC2)c2cc3ccccc3o2)C1 (stereo unspecified)	–	–	·	·	·	·
O=C(COC(=O)c1ccc([N+](=O)[O-])cc1Cl)NCc1ccco1	–	–	·	–	·	·
O=C(Nc1c2c(nn1-c1ccc(F)cc1)CS(=O)(=O)C2)c1ccc2c(c1)OCO2	–	–	–	–	–	–
CCNc1nc(N)c(C(=C(C#N)C#N)c2ccccc2)s1	167	–	–	–	–	–
Cc1cc(C)n(-c2ccc(C(=O)Nc3nc4ccccc4s3)cc2)n1	–	–	–	–	–	–
SMILES	Mtb FBA inh	CCHFV vOTU inh	VHR inh abs	GDH-TPI inh	SARS 3CLpro inh	RecA splice inh
Cc1nc2ccc(S(=O)(=O)Nc3ccc(-c4nc5cccnc5s4)cc3)cc2s1	+	–	–	–	–	–
N=c1c(S(=O)(=O)c2ccc(Br)cc2)cc2c(=O)n3ccccc3nc2n1Cc1ccccc1	–	–	–	–	–	–
COc1ccc(CNC(=O)c2cnc3scc(C)n3c2=O)cc1	–	–	–	–	–	–
COCC(=O)N(Cc1cc2ccc(C)c(C)c2n2nnnc12)C1CCCC1	–	–	54.4	–	–	–
COC(=O)c1sc(=S)n(-c2ccccc2OC)c1N	–	–	–	–	–	–
O=C(Cc1ccc(Cl)c(Cl)c1)N/N=C/c1cccnc1	–	–	57.1	–	–	–
CS(=O)(=O)c1ccc2nc(NC(=O)c3ccc(=O)[nH]c3)sc2c1	–	–	–	83	–	–
NCCCCc1ccc2ccc3cccc4ccc1c2c34	–	–	·	–	·	·
O=C(Nc1nc2ccccc2[nH]1)c1ccccc1	–	–	–	–	–	–
CC1(C)NC(=O)N(CCCOc2ccccc2Br)C1=O	–	–	51	–	–	–
N#CCCN1CCN(C(=S)c2ccc(-c3cccc(Cl)c3)o2)CC1	–	–	–	39.2	–	–
Cc1ccc(-c2nc(CCNC(=O)c3ccco3)cs2)cc1	–	–	·	–	·	–
O=C(O)c1cc(-c2ccco2)nc2ccccc12	180.6	–	–	–	–	–
COc1ccc(-c2cnnc(N/N=C/c3ccc(OC)c(OC)c3)n2)cc1	–	–	–	54	–	–
CN(C)S(=O)(=O)c1ccc(Cl)c(NC(=O)CN2CCCC2)c1	–	–	–	–	–	–
Oc1c(Br)cc(/C=N/n2c(-c3ccccc3)n[nH]c2=S)c(O)c1Br	–	·	–	36	–	–
COC(=O)c1ccsc1NC(=O)CN1CCN(c2ncccn2)CC1	–	–	–	–	–	–
O=c1c(C(c2ccccc2)c2c(O)sc3ccccc3c2=O)c(O)sc2ccccc12	–	–	–	–	–	29
O=C(N/N=C/c1ccc([N+](=O)[O-])o1)c1ccc(NS(=O)(=O)c2cccs2)cc1	–	–	–	–	–	–
CN(C)c1ccc(/C=N/NC(=O)c2ccc3c(c2)OCO3)cc1	–	–	–	42	–	–
Cn1cc(/C=N/NC(N)=S)c2ccccc21	–	–	–	37	–	–
Cc1ccc(S(=O)(=O)Oc2cccc(/C=N/Nc3ccc(C(=O)O)cc3)c2)cc1	–	–	–	31	–	–
CCN(CC)S(=O)(=O)c1ccc(NC(=O)c2cc(-c3cccs3)nc3ccccc23)cc1	–	–	–	–	–	–
CCN(CC)c1ccc(/C=N/NC(=O)c2cccc(S(=O)(=O)N3CCOCC3)c2)c(O)c1	–	–	–	–	–	–
CC1(C)CC(=O)C2=C(C1)Oc1ncn(Cc3ccco3)c(=N)c1C2c1ccccc1 (stereo unspecified)	–	–	–	–	–	–
CCOC(=O)c1[nH]c2cc3c(cc2c1NC(=O)CN1CCC(C)CC1)OCO3	152.9	–	–	–	–	–
COc1cc(/C=C2/C(=O)ON=C2c2ccccc2)ccc1O	–	–	–	37	–	–
CN1CC=C(c2ccc(C(F)(F)F)cc2)N(c2ccc(Br)cc2)C1=O	·	–	·	·	·	·
O=C(Nc1cccc(C(=O)O)c1)/C(=C\C=C\c1ccccc1)NC(=O)c1ccccc1	–	–	–	33	–	–
CC[C@@H]1C/C=C\Cc2ccccc2[C@H](C(=O)C[C@H](O)CC(C)=O)OC1=O	–	–	·	–	·	·
